# Results from PubChem BioAssay.
# Potency and affinity values are given separately. Active and inactive are the calls of the source. The rule behind the calls is not given here.
# Experiment: OVCAR8 cell viability loss – plate reader, dry powder samples, PAX8 project, dose response (AID 743197)
# Details: series mostly up to 35 µM; activity change, negative = cytotoxicity: at the top concentration
row,Structure (SMILES),"activity change, negative = cytotoxicity"
1,Cc1cccc(S(=O)(=O)N2CC[C@@H]3[C@H](CO)N(C)c4ccc(-c5ccc(C#N)cc5)cc4[C@@H]32)c1,11.2% (inactive)
2,C[C@H]1CN([C@@H](C)CO)S(=O)(=O)c2ccc(C#Cc3ccc(F)cc3)cc2O[C@@H]1CN(C)C(=O)NC1CCCCC1,14% (inactive)
3,COc1cccc(S(=O)(=O)N2CCCCN3[C@@H](CO)[C@@H](c4ccc(C#CCC(C)C)cc4)[C@@H]3C2)c1,11.9% (inactive)
4,C[C@H]1CCCCO[C@@H](CN(C)Cc2ccc3c(c2)OCO3)[C@@H](C)CN([C@@H](C)CO)C(=O)c2cc(NC(=O)Nc3ccc(F)cc3)ccc2O1,-8.27% (inactive)
5,O=C(Cc1ccccc1)N1CC[C@H]2[C@H](CO)Nc3ccc(C4=CCCCC4)cc3[C@H]21,3.88% (inactive)
